Here are results for 39 sequences from publication PMC7862700, “An all-to-all approach to the identification of sequence-specific readers for epigenetic DNA modifications on cytosine”.

Chain of ELF1 (P32519 whole entry): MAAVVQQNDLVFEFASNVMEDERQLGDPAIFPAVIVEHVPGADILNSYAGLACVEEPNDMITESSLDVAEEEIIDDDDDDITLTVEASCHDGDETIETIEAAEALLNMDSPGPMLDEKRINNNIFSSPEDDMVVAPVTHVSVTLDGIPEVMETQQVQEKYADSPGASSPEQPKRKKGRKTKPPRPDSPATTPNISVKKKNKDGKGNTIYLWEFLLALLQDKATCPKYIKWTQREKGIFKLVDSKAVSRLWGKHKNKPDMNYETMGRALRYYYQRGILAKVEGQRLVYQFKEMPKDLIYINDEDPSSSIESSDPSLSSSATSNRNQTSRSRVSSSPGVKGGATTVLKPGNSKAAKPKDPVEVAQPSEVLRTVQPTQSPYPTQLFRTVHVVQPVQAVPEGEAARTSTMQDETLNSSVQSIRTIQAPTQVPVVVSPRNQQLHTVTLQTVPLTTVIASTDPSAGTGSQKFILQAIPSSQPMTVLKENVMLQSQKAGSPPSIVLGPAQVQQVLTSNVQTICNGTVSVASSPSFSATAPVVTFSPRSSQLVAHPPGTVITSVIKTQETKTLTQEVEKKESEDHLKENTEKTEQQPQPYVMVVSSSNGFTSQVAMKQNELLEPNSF

The first assay deals with T1, ERG (Homo sapiens, UniProt P11308 1-479).
T1 sequence: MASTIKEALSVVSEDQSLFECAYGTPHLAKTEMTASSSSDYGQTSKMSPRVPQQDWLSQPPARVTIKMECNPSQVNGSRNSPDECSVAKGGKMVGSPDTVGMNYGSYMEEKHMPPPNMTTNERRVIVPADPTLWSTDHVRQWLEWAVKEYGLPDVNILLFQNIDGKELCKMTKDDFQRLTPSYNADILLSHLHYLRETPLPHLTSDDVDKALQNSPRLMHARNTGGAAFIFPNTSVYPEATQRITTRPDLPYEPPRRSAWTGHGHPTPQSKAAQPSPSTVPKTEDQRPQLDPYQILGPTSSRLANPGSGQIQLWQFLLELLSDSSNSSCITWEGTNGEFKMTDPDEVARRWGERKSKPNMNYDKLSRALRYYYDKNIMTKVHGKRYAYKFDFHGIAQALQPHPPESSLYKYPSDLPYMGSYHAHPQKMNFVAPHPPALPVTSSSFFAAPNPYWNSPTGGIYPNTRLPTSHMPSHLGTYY
Description: DAPPL (digital affinity profiling via proximity ligation, sequencing); 10 mM Tris-HCl pH 7.5, 50 mM NaCl, 1 mM DTT, 4% glycerol, room temperature, 30 min; GST-TFs on glutathione beads, 16-mer random dsDNA library, 0.1% formaldehyde crosslink after washing; high values mean tight binding. Particulars: protein: recombinant; tags: N-terminal GST; dsDNA, one strand shown. The procedure, abridged:
(§1)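 After expression in yeast as GST fusions, human transcription factors were bound to glutathione beads, DNA-barcoded and mixed with a tag-only sample. The pools were incubated with 200 nmole of a 16-mer random double-stranded DNA library in Tris/NaCl/DTT/glycerol buffer (30 min, room temperature), washed and crosslinked with 0.1% formaldehyde. Proximity ligation with BsaI/T4 ligase ran for 1 h at 37 °C, before PCR amplification and sequencing on an Illumina NextSeq500. Binding signal is a hexamer's read frequency for a factor divided by its frequency for the tag-only sample.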
Turning to GACCTC, the binding signal is 1.38 fold enrichment (6-mer frequency, TF over GST control).
On to CGTTCC, for which the binding signal is 1.45 fold enrichment (6-mer frequency, TF over GST control).
Turning to ACTGGC, the binding signal is 1.11 fold enrichment (6-mer frequency, TF over GST control).
The same measure, in the same setting: for ATGGAC the value was 1.16 fold enrichment (6-mer frequency, TF over GST control); for CAATTG, 1.14 fold enrichment (6-mer frequency, TF over GST control).
As to TGCCGA, the binding signal was 1.1 fold enrichment (6-mer frequency, TF over GST control).
ACTCAC: the binding signal is 1.17 fold enrichment (6-mer frequency, TF over GST control).
As for GCCTCA, the binding signal was 1.13 fold enrichment (6-mer frequency, TF over GST control).
Turning to CGACCC, the binding signal is 1.22 fold enrichment (6-mer frequency, TF over GST control).
In the case of CCACGC, the binding signal was 1.16 fold enrichment (6-mer frequency, TF over GST control).
TGTTCA: the binding signal was 1.19 fold enrichment (6-mer frequency, TF over GST control).
GAAAAA: the binding signal is 1.14 fold enrichment (6-mer frequency, TF over GST control).
On to TGTACA, for which the binding signal was 1.24 fold enrichment (6-mer frequency, TF over GST control).
Turning to CGTCCT, the binding signal is 1.41 fold enrichment (6-mer frequency, TF over GST control).
GAAGCA: the binding signal is 1.34 fold enrichment (6-mer frequency, TF over GST control).
As for ACTGCC, the binding signal was 1.44 fold enrichment (6-mer frequency, TF over GST control).
With TGCGTA, the binding signal is 1.05 fold enrichment (6-mer frequency, TF over GST control).
The same measure, in the same setting: for CGCGTC the value was 1.27 fold enrichment (6-mer frequency, TF over GST control).
Take CCGACA: the binding signal is 1.29 fold enrichment (6-mer frequency, TF over GST control).
Regarding GCGTTC, the binding signal was 1.03 fold enrichment (6-mer frequency, TF over GST control).
Still for that read-out and setting: for GTACAT the value was 1.35 fold enrichment (6-mer frequency, TF over GST control).
Still for that read-out and setting: the same measure for CGACAT: 1.31 fold enrichment (6-mer frequency, TF over GST control); for CCTGCA: 1.23 fold enrichment (6-mer frequency, TF over GST control); for TGCAAC: 1.41 fold enrichment (6-mer frequency, TF over GST control).
TGCCCC: the binding signal is 1.28 fold enrichment (6-mer frequency, TF over GST control).
As for TGACAT, the binding signal was 1.19 fold enrichment (6-mer frequency, TF over GST control).
As to CCGTAC, the binding signal was 1.3 fold enrichment (6-mer frequency, TF over GST control).
Consider TGAAAC, for which the binding signal is 1.16 fold enrichment (6-mer frequency, TF over GST control).
Consider ACTGCG, for which the binding signal was 1.26 fold enrichment (6-mer frequency, TF over GST control).
Take CCCTCA: the binding signal was 1.16 fold enrichment (6-mer frequency, TF over GST control).
Regarding TGACCA, the binding signal is 1.15 fold enrichment (6-mer frequency, TF over GST control).
With TCTGAC, the binding signal is 1.16 fold enrichment (6-mer frequency, TF over GST control).
For the sequence ACGAAC, the binding signal was 1.15 fold enrichment (6-mer frequency, TF over GST control).
Regarding GAAGTT, the binding signal was 1.77 fold enrichment (6-mer frequency, TF over GST control).
As to CCGGCA, the binding signal was 1.53 fold enrichment (6-mer frequency, TF over GST control).
In the case of ACCGTC, the binding signal was 1.15 fold enrichment (6-mer frequency, TF over GST control).
Same read-out and setting: for CTGCCA the value was 1.23 fold enrichment (6-mer frequency, TF over GST control); for GTCTCT, 1.33 fold enrichment (6-mer frequency, TF over GST control).
For GAAACT, the binding signal is 1.11 fold enrichment (6-mer frequency, TF over GST control).

In another assay the target is ELF1 (Homo sapiens, UniProt P32519 1-619). The assay is described as above. Conditions: protein: recombinant; tags: N-terminal GST; dsDNA, one strand shown. The procedure, abridged:
as §1
Consider GACCTC, for which the binding signal was 1.39 fold enrichment (6-mer frequency, TF over GST control).
Take CGTTCC: the binding signal is 1.44 fold enrichment (6-mer frequency, TF over GST control).
ACTGGC: the binding signal was 1.18 fold enrichment (6-mer frequency, TF over GST control).
On to ATGGAC, for which the binding signal was 1.26 fold enrichment (6-mer frequency, TF over GST control).
As for CAATTG, the binding signal is 1.28 fold enrichment (6-mer frequency, TF over GST control).
Consider TGCCGA, for which the binding signal was 1.03 fold enrichment (6-mer frequency, TF over GST control).
With ACTCAC, the binding signal is 1.18 fold enrichment (6-mer frequency, TF over GST control).
In the case of GCCTCA, the binding signal was 1.25 fold enrichment (6-mer frequency, TF over GST control).
The same measure, in the same setting: for CGACCC the value was 1.26 fold enrichment (6-mer frequency, TF over GST control); for CCACGC, 1.22 fold enrichment (6-mer frequency, TF over GST control).
As to TGTTCA, the binding signal was 1.18 fold enrichment (6-mer frequency, TF over GST control).
For the sequence GAAAAA, the binding signal is 1.1 fold enrichment (6-mer frequency, TF over GST control).
For the sequence TGTACA, the binding signal is 1.23 fold enrichment (6-mer frequency, TF over GST control).
As to CGTCCT, the binding signal was 1.3 fold enrichment (6-mer frequency, TF over GST control).
GAAGCA: the binding signal is 1.25 fold enrichment (6-mer frequency, TF over GST control).
For ACTGCC, the binding signal is 1.42 fold enrichment (6-mer frequency, TF over GST control).
On the same count and under the same terms, the same measure for TGCGTA: 1.1 fold enrichment (6-mer frequency, TF over GST control); for CGCGTC: 1.28 fold enrichment (6-mer frequency, TF over GST control).
In the case of CCGACA, the binding signal was 1.27 fold enrichment (6-mer frequency, TF over GST control).
The same measure, in the same setting: for GCGTTC the value was 1.12 fold enrichment (6-mer frequency, TF over GST control); for GTACAT, 1.36 fold enrichment (6-mer frequency, TF over GST control).
Same read-out and setting: for CGACAT the value was 1.25 fold enrichment (6-mer frequency, TF over GST control).
Consider CCTGCA, for which the binding signal is 1.36 fold enrichment (6-mer frequency, TF over GST control).
On the same count and under the same terms, for TGCAAC the value was 1.35 fold enrichment (6-mer frequency, TF over GST control).
For the sequence TGCCCC, the binding signal is 1.27 fold enrichment (6-mer frequency, TF over GST control).
On to TGACAT, for which the binding signal is 1.28 fold enrichment (6-mer frequency, TF over GST control).
With CCGTAC, the binding signal is 1.45 fold enrichment (6-mer frequency, TF over GST control).
On to TGAAAC, for which the binding signal is 1.4 fold enrichment (6-mer frequency, TF over GST control).
With ACTGCG, the binding signal was 1.35 fold enrichment (6-mer frequency, TF over GST control).
With CCCTCA, the binding signal is 1.19 fold enrichment (6-mer frequency, TF over GST control).
TGACCA: the binding signal was 1.29 fold enrichment (6-mer frequency, TF over GST control).
As to TCTGAC, the binding signal is 1.28 fold enrichment (6-mer frequency, TF over GST control).
Same read-out and setting: for ACGAAC the value was 1.24 fold enrichment (6-mer frequency, TF over GST control); for GAAGTT, 1.61 fold enrichment (6-mer frequency, TF over GST control); for CCGGCA, 1.29 fold enrichment (6-mer frequency, TF over GST control).
Take ACCGTC: the binding signal was 1.19 fold enrichment (6-mer frequency, TF over GST control).
Consider CTGCCA, for which the binding signal is 1.23 fold enrichment (6-mer frequency, TF over GST control).
Take GTCTCT: the binding signal was 1.29 fold enrichment (6-mer frequency, TF over GST control).
Take GAAACT: the binding signal was 1.18 fold enrichment (6-mer frequency, TF over GST control).

The next assay deals with T2, EHF (Homo sapiens, UniProt Q9NZC4 1-300).
T2 sequence: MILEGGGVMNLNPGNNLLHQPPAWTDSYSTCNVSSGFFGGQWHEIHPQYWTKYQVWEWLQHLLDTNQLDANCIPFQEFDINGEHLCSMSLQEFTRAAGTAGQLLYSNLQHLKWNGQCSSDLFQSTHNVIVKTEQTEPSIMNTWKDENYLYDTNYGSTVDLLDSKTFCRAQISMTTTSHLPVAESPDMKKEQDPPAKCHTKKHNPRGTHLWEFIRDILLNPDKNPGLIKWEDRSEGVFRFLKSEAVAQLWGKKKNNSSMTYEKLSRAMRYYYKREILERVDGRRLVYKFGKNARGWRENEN
The description is as above. Particulars: protein: recombinant; tags: N-terminal GST; dsDNA, one strand shown. In a few lines: as §1
Consider GACCTC, for which the binding signal is 1.31 fold enrichment (6-mer frequency, TF over GST control).
As to CGTTCC, the binding signal was 1.42 fold enrichment (6-mer frequency, TF over GST control).
ACTGGC: the binding signal is 1.1 fold enrichment (6-mer frequency, TF over GST control).
The same measure, in the same setting: the same measure for ATGGAC: 1.21 fold enrichment (6-mer frequency, TF over GST control).
Regarding CAATTG, the binding signal was 1.27 fold enrichment (6-mer frequency, TF over GST control).
With TGCCGA, the binding signal was 1.24 fold enrichment (6-mer frequency, TF over GST control).
For the sequence ACTCAC, the binding signal is 1.24 fold enrichment (6-mer frequency, TF over GST control).
Take GCCTCA: the binding signal is 1.17 fold enrichment (6-mer frequency, TF over GST control).
As to CGACCC, the binding signal was 1.29 fold enrichment (6-mer frequency, TF over GST control).
Still for that read-out and setting: the same measure for CCACGC: 1.12 fold enrichment (6-mer frequency, TF over GST control).
For the sequence TGTTCA, the binding signal is 1.23 fold enrichment (6-mer frequency, TF over GST control).
As to GAAAAA, the binding signal is 1.2 fold enrichment (6-mer frequency, TF over GST control).
As for TGTACA, the binding signal is 1.26 fold enrichment (6-mer frequency, TF over GST control).
Turning to CGTCCT, the binding signal was 1.37 fold enrichment (6-mer frequency, TF over GST control).
On to GAAGCA, for which the binding signal is 1.26 fold enrichment (6-mer frequency, TF over GST control).
On the same count and under the same terms, the same measure for ACTGCC: 1.46 fold enrichment (6-mer frequency, TF over GST control).
In the case of TGCGTA, the binding signal was 1.06 fold enrichment (6-mer frequency, TF over GST control).
Turning to CGCGTC, the binding signal is 1.25 fold enrichment (6-mer frequency, TF over GST control).
For CCGACA, the binding signal is 1.21 fold enrichment (6-mer frequency, TF over GST control).
In the case of GCGTTC, the binding signal is 1.06 fold enrichment (6-mer frequency, TF over GST control).
Turning to GTACAT, the binding signal was 1.26 fold enrichment (6-mer frequency, TF over GST control).
With CGACAT, the binding signal is 1.26 fold enrichment (6-mer frequency, TF over GST control).
Turning to CCTGCA, the binding signal was 1.42 fold enrichment (6-mer frequency, TF over GST control).
Consider TGCAAC, for which the binding signal was 1.36 fold enrichment (6-mer frequency, TF over GST control).
Turning to TGCCCC, the binding signal was 1.32 fold enrichment (6-mer frequency, TF over GST control).
Take TGACAT: the binding signal was 1.36 fold enrichment (6-mer frequency, TF over GST control).
For the sequence CCGTAC, the binding signal was 1.33 fold enrichment (6-mer frequency, TF over GST control).
For TGAAAC, the binding signal was 1.28 fold enrichment (6-mer frequency, TF over GST control).
In the case of ACTGCG, the binding signal was 1.37 fold enrichment (6-mer frequency, TF over GST control).
Same read-out and setting: for CCCTCA the value was 1.1 fold enrichment (6-mer frequency, TF over GST control).
Regarding TGACCA, the binding signal was 1.33 fold enrichment (6-mer frequency, TF over GST control).
Still for that read-out and setting: for TCTGAC the value was 1.3 fold enrichment (6-mer frequency, TF over GST control); for ACGAAC, 1.12 fold enrichment (6-mer frequency, TF over GST control); for GAAGTT, 1.72 fold enrichment (6-mer frequency, TF over GST control).
Same read-out and setting: for CCGGCA the value was 1.4 fold enrichment (6-mer frequency, TF over GST control).
Same read-out and setting: the same measure for ACCGTC: 1.07 fold enrichment (6-mer frequency, TF over GST control); for CTGCCA: 1.18 fold enrichment (6-mer frequency, TF over GST control).
As to GTCTCT, the binding signal is 1.19 fold enrichment (6-mer frequency, TF over GST control).
GAAACT: the binding signal is 1.19 fold enrichment (6-mer frequency, TF over GST control).
